# TRAIL sens C8: sensitizes caspase-8 expressing cells to TRAIL. AID 624354. 360,000 tested, 1% active. inhibition (viability loss, TRAIL sensitization), % at 10 µM. NB7+C8 cells + TRAIL, ATPlite viability luminescence;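 active means compounds causing at least 50% loss of cell viability in the single-dose screen, relative to plate controls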
# Peg3 prom inh-1: inhibitors of Peg3 promoter; HeLa PEG-Prom luciferase reporter, luminescence, overnight; inhibition, % at 20 µM; 360,000 tested, 1.7% active; AID 588405;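 active means inhibition of at least 50% at 20 µM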
# PPC-1+TRAIL kill: compounds killing PPC-1 cancer cells with TRAIL present (potentiator screen, no TRAIL-free arm) | PPC-1 cells + TRAIL, ATPLite viability luminescence | cell killing (% activity), % at 4 µM or 5 µM | 220,000 tested, 0.41% active;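 active means cell killing above 50% in the first pass at 4 µM, then a duplicate retest at 5 µM averaging 50% or more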;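 further: plate controls were cells with TRAIL plus DMSO for no effect and medium-only wells lacking cells for full effect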
# CF NFkB inh: inhibitors of cystic fibrosis induced NF-kB; KKLEB NF-kB-GFP reporter, PAF-induced, GFP fluorescence overnight; inhibition, % at 5 µM; 360,000 tested, 0.86% active;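 active means at least 50% inhibition at 5 µM, scaled per plate between neutral and stimulator controls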;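 further: PAF is a Pseudomonas aeruginosa culture filtrate used as stimulus; plate controls were PAF-stimulated DMSO wells for no effect and unstimulated DMSO wells for full effect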
# KKLEB cytotox: reduces viability of KKLEB cystic fibrosis airway cells | KKLEB CF airway cells viability, ATPlite luminescence, overnight; stronger effect = lower value; cells stimulated with P. aeruginosa culture filtrate | activity change (cytotoxicity), % at 5 µM | 360,000 tested, 0.36% active | AID 602141;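 active means corrected activity change at or below -50% at 5 µM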
# HIF-2a block: inhibitors of HIF-2a. 786-0 RCC cells HIF-2a reporter, luciferase luminescence, overnight. inhibition, % at 18.8 µM. 360,000 tested, 0.72% active. AID 624352;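 active means inhibition of the luminescence signal of 40% or more relative to plate controls, in a single-dose primary screen at 18.75 µM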
# PPC1 cytotox: PPC-1 cell cytotoxicity | shares compounds with PPC-1+TRAIL kill | PPC-1 viability, ATPlite luminescence, overnight | cytotoxicity, % at 5 µM | 1,200 tested, 50% active | AID 1447;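 active means reconfirmed compounds whose average cytotoxicity reaches 50% or more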;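 further: 0% = DMSO-treated cells and 100% = wells holding medium but no cells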
# Peg3 prom inh-2: confirmation of Peg3 promoter inhibitors; shares compounds with Peg3 prom inh-1; HeLa PEG-Prom luciferase reporter, luminescence, overnight; inhibition, % at 20 µM; 1,300 tested, 84% active;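 active means at 20 µM dose, 40% or more inhibition averaged across four replicates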
# HIF-2a inh conf: confirmation of HIF-2a inhibitors; 1,800 tested, 56% active; AID 651580; 786-0 RCC cells, HIF-2a luciferase reporter luminescence, overnight; inhibition, % at 18.8 µM; shares compounds with HIF-2a block;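 active means mean inhibition across four replicates of at least 40 percent at the single tested concentration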
# HIF-1a counter: HIF-1a inhibition counter-screen for HIF-2a hits | shares compounds with HIF-2a block | inhibition, % at 18.8 µM | AID 651589 | MiaPaCa-2 HIF-1a luciferase reporter, desferoxamine, overnight | 1,800 tested, 72% active;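 active means mean inhibition of the reporter signal across four replicates at the single tested dose of 50% or more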
# The depositor's hits bear a star; · = not tested or not shown. Most compounds without a hit are left out; they make up all but 3.1% or so of the library.
SMILES,TRAIL sens C8,Peg3 prom inh-1,PPC-1+TRAIL kill,CF NFkB inh,KKLEB cytotox,HIF-2a block,Peg3 prom inh-2,others
CC(C)OCCc1cccc[n+]1[O-],4,0,·,2,-7,-10,·,
C/C(=N/NC(=O)c1cc(C2CC2)[nH]n1)c1cccs1,67*,63*,60*,14,-12,49*,47*,PPC1 cytotox=50;HIF-2a inh conf=67*;HIF-1a counter=16
CCCc1cc(=O)oc2cc(OC(=O)CN3C(=O)NC4(CCCC4)C3=O)ccc12,-19,24,·,23,5,-11,·,
CC(C)C[C@H]1CN(CCCC[C@H]2CNC(=O)C(=O)N2CC2CCCCC2)C(=O)C(=O)N1CCc1ccccc1,13,·,·,·,·,6,·,
CCCNC(=O)N[C@H]1C=C[C@H](CC(=O)NC2CCCCC2)O[C@@H]1CO,-7,·,·,·,·,9,·,
O=C(CSc1nnc(-c2cccs2)o1)NCC1CN(Cc2ccccc2)CCO1 (configuration not stated),-14,-6,1,-8,4,-13,·,PPC1 cytotox=7
COc1ccc2c(c1OC)C(=O)N1c3ccccc3C(=O)N(c3ccccc3F)C21 (configuration not stated),9,62*,21,86*,-87*,7,45*,
Cc1ccc(C(=O)NCCN(C)C)c(C)c1,3,15,-2,-8,3,-2,·,
CNC(=O)CSc1nnc(-c2ccco2)n1-c1cccc(OC)c1,-6,-10,·,-15,7,9,·,
Cc1ccc2nc(SCC(=O)Nc3ccc(F)cc3F)nc(=O)n2c1,2,-61,·,-2,0,-57,·,
Cc1ccc(SCC(=O)NCCN2C(=O)CSC2=O)cc1C,-2,-62,18,-9,12,-108,·,
CC(C)(C)C(=O)Nc1cc2nn(-c3ccccc3)nc2cc1Cl,93*,62*,96*,3,-94*,75*,86*,PPC1 cytotox=96*;HIF-2a inh conf=91*;HIF-1a counter=95*
CCN(C(=O)CSc1nc(N)cc(=O)[nH]1)c1c(N)n(Cc2ccccc2)c(=O)[nH]c1=O,-10,7,·,21,-3,3,·,
C=CCn1c(-c2ccc(OC)cc2)nc2nc3ccccc3nc21,27,-76,-7,1,-14,-110,·,PPC1 cytotox=2
Cc1ccc(/C=N/Nc2ccc(C(=O)O)cc2)s1,1,69*,19,-10,-4,65*,62*,HIF-2a inh conf=82*;HIF-1a counter=76*
S=C(Nc1ccccc1)Nc1ccc(OCc2ccc(Cl)cc2Cl)cc1,-14,79*,0,2,0,93*,74*,HIF-2a inh conf=98*;HIF-1a counter=100*
CCC(=O)Nc1sccc1C(=O)OC,8,4,-4,2,-9,3,·,PPC1 cytotox=-1
Cc1nc2cc(-c3ccccc3)sc2c(=O)n1N,76*,90*,65*,-12,-6,75*,79*,PPC1 cytotox=64*;HIF-2a inh conf=88*;HIF-1a counter=77*
O=C(Nc1ccc([N+](=O)[O-])cc1)C(=O)Nc1cccc(C(=O)O)c1,86*,64*,75*,-26,12,80*,68*,PPC1 cytotox=70*
CC(=O)Nc1ccc(OS(=O)(=O)c2cc(Cl)ccc2C)cc1,-5,26,11,-7,-9,7,·,
Cc1nnc(SCC(=O)c2cc(C)n(-c3c(C)n(C)n(-c4ccccc4)c3=O)c2C)s1,15,10,15,-22,-2,4,·,
COc1ccc(OC)c(C(=O)/C=C/c2ccccc2C(F)(F)F)c1,23,102*,-5,-4,-14,74*,·,PPC1 cytotox=-2;HIF-2a inh conf=26;HIF-1a counter=105*
COC(=O)[C@@]12C[C@@H](CC(=O)NCCC(C)C)C(=O)N(Cc3ccc4c(c3)OCO4)C1=CCC(C)(C)C2,-8,·,·,·,·,6,·,
O=C(CS(=O)(=O)Cc1ccccc1)c1ccccc1,-9,-15,·,15,1,-19,·,
Cn1nnnc1Sc1ncnc2scc(-c3ccc4c(c3)OCO4)c12,-3,75*,·,48,-22,63*,77*,HIF-2a inh conf=40;HIF-1a counter=78*
SMILES,TRAIL sens C8,Peg3 prom inh-1,PPC-1+TRAIL kill,CF NFkB inh,KKLEB cytotox,HIF-2a block,Peg3 prom inh-2,others
O=[N+]([O-])c1cc(/C=N/NC(=S)Nc2ccccc2Cl)ccc1Cl,0,96*,37,-24,7,70*,17,PPC1 cytotox=28;HIF-2a inh conf=11;HIF-1a counter=104*
CCN1C=CC(=C2C(=O)c3ccccc3C2=O)C=C1,91*,97*,96*,-11,-46,87*,90*,PPC1 cytotox=96*
COCCC(=O)N1CCC(Oc2ccc(C(=O)N3CCCCC3CCO)cc2)CC1 (configuration not stated),9,21,·,-22,9,6,·,
O=C(Nc1nccs1)c1cc2c(s1)CCCCC2,90*,58*,84*,-11,-54*,51*,16,PPC1 cytotox=78*
COc1ccc(-c2cc(-c3ccc(F)cc3)nc(N3CCN(C)CC3)n2)cc1,50,80*,·,-19,-35,52*,58*,HIF-2a inh conf=1;HIF-1a counter=70*
Cc1ccc(-c2cc3c(N=O)c4ccccc4c-3n[nH]2)cc1,93*,59*,95*,-22,-81*,68*,69*,PPC1 cytotox=94*
CN(C)CCCN(C(=O)c1ccc(S(=O)(=O)N2CCc3ccccc3C2)cc1)c1nc2ccc(F)cc2s1,85*,104*,·,-20,-38,73*,92*,HIF-2a inh conf=15;HIF-1a counter=103*
O=C(Nc1ccc2[nH]ncc2c1)c1ccc(F)cc1,38,-203,·,19,5,-215,·,
C/C(=N\OCc1cccc(C(=O)O)c1)c1ccc(Cl)cc1,25,55*,8,-14,4,73*,36,HIF-2a inh conf=79*;HIF-1a counter=-104
COC(=O)c1cc(C)nc(Nc2nc(C(N)Cc3ccc(Cl)cc3)cs2)n1 (configuration not stated),2,-15,·,40,-37,4,·,
N#Cc1c(N)nc(SCc2ccncc2)c(C#N)c1-c1cccs1,22,54*,-3,4,-4,45*,70*,HIF-2a inh conf=29;HIF-1a counter=61*
COc1ccc(N2CC(C(=O)Nc3ccccc3C(=O)NCc3ccco3)CC2=O)cc1 (configuration not stated),-8,-3,22,0,1,12,·,

# Assay outcomes: PubChem, Sanford-Burnham Center for Chemical Genomics
